# Unmarked numbers belong to inactive results. Inconclusive results are not listed. Where a call stands in place of a potency, no number is given. Calls of active or inactive are those of the source. Unless noted, calls come from the whole dose curve.
# Tests used:
# [1] = Nuclear factor erythroid 2-related factor 2/antioxidant responsive element (Nrf2/ARE) small molecule agonists: qHTS cell viability counter screen in human keratinocytes (AID 1919968; active = well fitted curve in the direction sought with a large enough effect in the repeat runs; an effect the other way counts as inactive or inconclusive; note: nearly all actives have a fitted effect of over 55% in size; note: potency is the fitted concentration of half-maximal effect)
# Procedure, shortened: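 KeratinoSens cells (HaCaT keratinocytes stably carrying an ARE-luciferase reporter) were seeded at 1,500 cells/well and rested 5 h at 37 C/5% CO2. They were then exposed to compounds in DMSO for 23 h. Viability was read by CellTiter-Fluor fluorescence after 1 h.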
# [2] = Nuclear factor erythroid 2-related factor 2/antioxidant responsive element (Nrf2/ARE) small molecule agonists: luciferase reporter gene qHTS assay in human keratinocytes (AID 1919969); note: nearly all actives have a fitted effect of over 35% in size; note: potency is the fitted concentration of half-maximal effect
# [3] = target: Gonadotropin-releasing hormone receptor (Homo sapiens) (UniProt P30968); test: Human gonadotropin-releasing hormone receptor (GnRHR) small molecule agonists, calcium flux assay in GnRHR-HEK293 cells (AID 1920063); note: nearly all actives have a fitted effect of over 35% in size
# Gonadotropin-releasing hormone receptor (Homo sapiens), sequence (P30968 whole entry, looked up): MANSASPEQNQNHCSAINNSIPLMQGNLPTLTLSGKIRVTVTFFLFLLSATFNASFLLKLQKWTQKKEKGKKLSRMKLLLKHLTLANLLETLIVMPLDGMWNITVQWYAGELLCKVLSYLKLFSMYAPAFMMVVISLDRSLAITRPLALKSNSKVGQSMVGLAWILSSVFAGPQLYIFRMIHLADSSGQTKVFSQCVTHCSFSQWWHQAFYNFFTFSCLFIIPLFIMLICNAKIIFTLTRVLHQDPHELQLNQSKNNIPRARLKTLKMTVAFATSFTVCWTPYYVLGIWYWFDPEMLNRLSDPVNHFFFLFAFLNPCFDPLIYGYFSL
# Procedure, shortened: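 HEK293 cells stably expressing human GnRHR were plated 18 h at 37 °C, loaded with calcium dye 1 h at 37 °C, then given compound in agonist mode; fluorescence (Ex/Em 480/540) read kinetically for 3 min at 1 s intervals.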
# [4] = target: KiSS-1 receptor (Homo sapiens) (UniProt Q969F8); test: Human kisspeptin (KISS1R) small molecule agonists, calcium flux assay in KISS1R-HEK293 cells (AID 1920064; active = well fitted curve in the direction sought with a large enough effect in the repeat runs; an effect the other way counts as inactive or inconclusive)
# KiSS-1 receptor (Homo sapiens), sequence (Q969F8 whole entry, looked up): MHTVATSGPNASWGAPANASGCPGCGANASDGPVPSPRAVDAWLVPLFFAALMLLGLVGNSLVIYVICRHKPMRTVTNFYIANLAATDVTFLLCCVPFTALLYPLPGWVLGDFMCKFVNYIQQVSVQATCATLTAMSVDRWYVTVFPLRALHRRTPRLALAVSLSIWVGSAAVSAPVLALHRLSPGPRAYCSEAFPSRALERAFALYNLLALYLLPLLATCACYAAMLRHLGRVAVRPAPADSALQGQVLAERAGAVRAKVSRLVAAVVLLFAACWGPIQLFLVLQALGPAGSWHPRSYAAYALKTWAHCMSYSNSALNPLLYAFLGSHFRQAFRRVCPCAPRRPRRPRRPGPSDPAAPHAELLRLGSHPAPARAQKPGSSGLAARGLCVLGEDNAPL
# Procedure, shortened: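 HEK293 cells stably expressing human KISS1R were plated 18 h at 37 °C, loaded with calcium dye for 1 h at 37 °C, then given compound by pin tool. Fluorescence (Ex/Em 480/540) was read kinetically for 3 min.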
# [5] = G protein-coupled receptor (GPCR) small molecule agonists, calcium flux assay: HEK293 wild type cell line counter screen (AID 1920065)
# Procedure, shortened: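 Cells were plated and cultured 18 h at 37 C/5% CO2, then loaded with calcium dye for 1 h at 37 C. Compounds in DMSO were pin-transferred in agonist mode, and fluorescence (Ex/Em 480/540) was read kinetically for 3 min at 1 s intervals.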
# [6] = p53 small molecule agonists, cell-based qHTS assay with human liver microsomes (AID 1963577)
# Procedure, shortened: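 p53RE-bla reporter cells were pre-incubated 5 h at 37 C, then treated with compounds plus human liver microsomes (0.5 mg/mL final) and NADPH (0.5 mg/mL final) for 16 h at 37 C. Beta-lactamase activity was read by LiveBLAzer fluorescence after 2 h at room temperature.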
# [7] = p53 small molecule agonists, cell-based qHTS assay with rat liver microsomes (AID 1963578)
# Procedure, shortened: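 p53RE-bla cells were exposed to compounds together with rat liver microsomes (0.5 mg/mL final) and NADPH (0.5 mg/mL final) for 16 h at 37 C, then read by LiveBLAzer beta-lactamase fluorescence after 2 h at room temperature.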
# [8] = p53 small molecule agonists, cell-based qHTS assay with rat liver microsomes: qHTS cell viability counter screen (AID 1963580); note: nearly all actives have a fitted effect of over 45% in size; note: potency is the fitted concentration of half-maximal effect
# Procedure, shortened: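 p53RE-bla HCT-116 cells were exposed 16 h at 37 C to compounds with rat liver microsomes (0.5 mg/mL) and NADPH (0.5 mg/mL). Viability was measured in the same wells as ATP content by CellTiter-Glo luminescence.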
# [9] = p53 small molecule agonists, cell-based qHTS assay: qHTS cell viability counter screen (AID 1963581); note: nearly all actives have a fitted effect of over 45% in size; note: potency is the fitted concentration of half-maximal effect
# Procedure, shortened: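 p53RE-bla HCT-116 cells were exposed to compounds for 16 h at 37 C; after the beta-lactamase FRET read in the same wells, CellTiter-Glo was added and luminescence (intracellular ATP) read after 30 min at room temperature.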
# [10] = target: Beta-2 adrenergic receptor (Homo sapiens) (UniProt P07550); test: Adrenergic beta2 receptor (ADRB2) small molecule antagonists, cell-based qHTS assay (AID 1963592); note: nearly all actives have a fitted effect of over 50% in size; note: potency is the fitted concentration of half-maximal effect
# Beta-2 adrenergic receptor (Homo sapiens), sequence (P07550 whole entry, looked up): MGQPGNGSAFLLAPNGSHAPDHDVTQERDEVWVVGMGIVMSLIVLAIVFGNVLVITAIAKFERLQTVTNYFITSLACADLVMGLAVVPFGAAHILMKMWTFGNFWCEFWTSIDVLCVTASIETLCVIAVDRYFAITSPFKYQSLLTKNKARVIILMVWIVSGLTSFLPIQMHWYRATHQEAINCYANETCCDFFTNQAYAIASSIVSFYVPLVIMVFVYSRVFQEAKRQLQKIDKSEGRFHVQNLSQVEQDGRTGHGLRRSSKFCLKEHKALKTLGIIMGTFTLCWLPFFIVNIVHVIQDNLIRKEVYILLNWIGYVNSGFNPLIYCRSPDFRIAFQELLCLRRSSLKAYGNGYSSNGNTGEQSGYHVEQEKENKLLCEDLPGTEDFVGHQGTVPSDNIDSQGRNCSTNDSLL
# Procedure, shortened: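 Cells (CHO, stable ADRB2 overexpression) incubated 18-20hr at 37C; compounds added from DMSO; agonist mix (1nM isoproterenol, 100uM IBMX, 25uM Ro-20-1724) added; 0.5hr RT; d2-cAMP and anti-cAMP-cryptate added; 1hr RT; 665/615 nm read.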
# [11] = target: D(2) dopamine receptor (Homo sapiens) (UniProt P14416); test: Dopamine D2 receptor (DRD2) small molecule agonists, cell-based qHTS assay (AID 1963594); note: nearly all actives have a fitted effect of over 35% in size; note: potency is the fitted concentration of half-maximal effect
# D(2) dopamine receptor (Homo sapiens), sequence (P14416 whole entry, looked up): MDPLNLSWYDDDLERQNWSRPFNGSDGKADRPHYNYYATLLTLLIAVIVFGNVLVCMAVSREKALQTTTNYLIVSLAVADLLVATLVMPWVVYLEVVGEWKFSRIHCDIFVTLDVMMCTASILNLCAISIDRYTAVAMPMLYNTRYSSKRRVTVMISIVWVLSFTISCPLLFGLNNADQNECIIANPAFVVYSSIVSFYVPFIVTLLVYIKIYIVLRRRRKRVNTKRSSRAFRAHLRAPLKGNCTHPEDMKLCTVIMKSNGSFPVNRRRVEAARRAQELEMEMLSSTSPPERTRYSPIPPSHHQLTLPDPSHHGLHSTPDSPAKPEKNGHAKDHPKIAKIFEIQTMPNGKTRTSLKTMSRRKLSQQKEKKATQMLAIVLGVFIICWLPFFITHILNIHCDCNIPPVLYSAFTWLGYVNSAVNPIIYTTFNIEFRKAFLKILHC
# Procedure, shortened: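 HEK293 cells stably expressing human DRD2, pre-treated with PDE inhibitor Ro20-1724 (0.1 mM final) and compound 10 min at room temperature, then stimulated with NKH477 (200nM […]) for 30 min. cAMP read by HTRF (665/620 nm).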
# [12] = target: D(2) dopamine receptor (Homo sapiens) (UniProt P14416); test: Dopamine D2 receptor (DRD2) small molecule antagonists, cell-based qHTS assay (AID 1963595; active = well fitted inhibition curve with a large enough effect in the signal ratio in the repeat runs, with a control signal flat; the % refers to the signal ratio)
# Procedure, shortened: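 DRD2-HEK293; 0.1 mM Ro20-1724; cpd 10 min RT; NKH477 200 nM + quinpirole 12 nM, 30 min RT; HTRF cAMP (cAMP-d2/anti-cAMP cryptate), 665/620 nm ratio after 1 h.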
# [13] = p53 small molecule agonists, cell-based qHTS assay (AID 1963582; active = well fitted activation curve with a large enough effect in the signal ratio in the repeat runs, not every such curve was filed as active; the % refers to the signal ratio)
# Procedure, shortened: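 p53RE-bla beta-lactamase reporter cells rested 5 h at 37 C/5% CO2, then received compounds in DMSO by pin transfer and were incubated 16 h at 37 C. LiveBLAzer B/G FRET substrate was loaded for 2 h at room temperature before fluorescence reading.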
# [14] = target: 5-hydroxytryptamine receptor 2A (Homo sapiens) (UniProt P28223); test: 5-hydroxytryptamine receptor 2A (HTR2A) small molecule antagonists, cell-based qHTS assay (AID 1963586); note: nearly all actives have a fitted effect of over 45% in size; note: potency is the fitted concentration of half-maximal effect
# 5-hydroxytryptamine receptor 2A (Homo sapiens), sequence (P28223 whole entry, looked up): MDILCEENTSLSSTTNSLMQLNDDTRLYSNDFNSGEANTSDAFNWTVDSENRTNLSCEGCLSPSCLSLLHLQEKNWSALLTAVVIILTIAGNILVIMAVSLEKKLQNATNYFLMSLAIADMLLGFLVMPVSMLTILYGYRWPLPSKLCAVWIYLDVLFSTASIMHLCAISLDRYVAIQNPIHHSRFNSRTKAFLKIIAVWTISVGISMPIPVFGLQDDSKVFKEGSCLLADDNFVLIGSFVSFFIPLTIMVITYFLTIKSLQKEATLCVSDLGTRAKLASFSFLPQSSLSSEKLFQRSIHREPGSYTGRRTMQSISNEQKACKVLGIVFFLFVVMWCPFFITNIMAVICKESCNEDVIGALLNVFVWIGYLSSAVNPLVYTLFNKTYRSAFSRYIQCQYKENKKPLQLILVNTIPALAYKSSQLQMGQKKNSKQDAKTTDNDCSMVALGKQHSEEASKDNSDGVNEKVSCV
# Procedure, shortened: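 Antagonist-mode intracellular calcium assay: DOI (4 nM) added after 5 min compound pre-incubation at room temperature to dye-loaded HTR2A-CHO cells. Fluorescence followed for 3 min, sampled every second.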
# [15] = target: 5-hydroxytryptamine receptor 2A (Homo sapiens) (UniProt P28223); test: 5-hydroxytryptamine receptor 2A (HTR2A) small molecule agonists, cell-based qHTS assay (AID 1963587); note: nearly all actives have a fitted effect of over 30% in size; note: potency is the fitted concentration of half-maximal effect
# Procedure, shortened: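 CHO cells stably expressing human HTR2A, plated 18 h, loaded with calcium dye 1 h at 37 C. Agonist mode: compounds added and intracellular calcium fluorescence recorded kinetically for 2 min at 1 sec intervals.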
# [16] = target: Muscarinic acetylcholine receptor M1 (Homo sapiens) (UniProt P11229); test: Cholinergic receptor muscarinic 1 (CHRM1) small molecule antagonists, cell-based qHTS assay (AID 1963588); note: nearly all actives have a fitted effect of over 40% in size; note: potency is the fitted concentration of half-maximal effect
# Muscarinic acetylcholine receptor M1 (Homo sapiens), sequence (P11229 whole entry, looked up): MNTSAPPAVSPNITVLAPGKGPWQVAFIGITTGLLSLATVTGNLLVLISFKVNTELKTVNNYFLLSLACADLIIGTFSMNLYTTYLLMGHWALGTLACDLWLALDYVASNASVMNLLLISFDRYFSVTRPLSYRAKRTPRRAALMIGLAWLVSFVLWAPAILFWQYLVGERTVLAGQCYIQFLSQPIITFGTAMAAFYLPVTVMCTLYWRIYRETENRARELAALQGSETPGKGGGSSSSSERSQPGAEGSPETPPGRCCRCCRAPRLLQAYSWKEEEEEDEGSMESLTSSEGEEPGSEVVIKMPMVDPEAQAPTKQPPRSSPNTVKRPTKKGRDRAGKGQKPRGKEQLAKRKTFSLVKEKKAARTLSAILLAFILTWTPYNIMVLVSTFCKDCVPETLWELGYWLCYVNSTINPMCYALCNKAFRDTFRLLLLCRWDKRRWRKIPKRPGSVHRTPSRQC
# Procedure, shortened: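 CHRM1-CHO calcium-flux assay, antagonist mode. Cells were seeded 18 h, dye-loaded 1 h at 37 C and given compound for 5 min at RT, then acetylcholine was added at 50nM. FDSS fluorescence was read 3 min; 15 concentrations, three runs.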
# [17] = target: Muscarinic acetylcholine receptor M1 (Homo sapiens) (UniProt P11229); test: Cholinergic receptor muscarinic 1 (CHRM1) small molecule agonists, cell-based qHTS assay (AID 1963589); note: nearly all actives have a fitted effect of over 35% in size
# Procedure, shortened: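 CHO cells stably expressing human CHRM1, seeded 18 h at 37 C/5% CO2, dye-loaded 1 h at 37 C, then given compound in agonist mode; intracellular calcium fluorescence read kinetically at 1 s intervals. Fifteen concentrations, three independent runs.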
# [18] = cAMP Responsive Elements (CRE) small molecule agonists, cell-based qHTS assay (AID 1963590)
# Procedure, shortened: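 CRE-bla HEK 293T cells in DMEM with 10% dialyzed FBS, NEAA, pyruvate and 25 mM HEPES were plated 18 h at 37 C/5% CO2, then exposed to compounds in DMSO for 3 h before LiveBLAzer B/G FRET substrate addition.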
# [19] = cAMP Responsive Elements (CRE) small molecule antagonists, cell-based qHTS assay (AID 1963591; active = well fitted inhibition curve with a large enough effect in the signal ratio in the repeat runs, not every such curve was filed as active; the % refers to the signal ratio)
# Procedure, shortened: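 CRE-bla HEK293T cells were plated 18 h at 37 °C/5% CO2, pinned with compound in DMSO, then stimulated with NKH477 at 0.25 uM final for 3 h. LiveBLAzer B/G FRET substrate was added and plates incubated 2 h at room temperature.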
Compound,Potency [1],Potency [2],Potency [3],outcome [4],outcome [5],Potency [6],Potency [7],Potency [8],Potency [9],Potency [10],Potency [11],Potency [12],Potency [13],Potency [14],Potency [15],Potency [16],Potency [17],Potency [18],Potency [19]
O=C(c1ccccc1)c1ccc2n1CCC2C(=O)O (stereo not drawn),inactive,inactive,inactive,inactive,inactive,inactive,inactive,inactive,inactive,inactive,inactive,inactive,,,,,,,
CC/C(=C\C(=N/O)C(N)=O)C(C)[N+](=O)[O-] (stereo not drawn),inactive,inactive,inactive,inactive,inactive,inactive,inactive,inactive,,inactive,inactive,inactive,inactive,inactive,inactive,inactive,inactive,inactive,inactive
CCCCCCCCCCCCCC(=O)OCC,inactive,inactive,inactive,inactive,inactive,inactive,inactive,inactive,inactive,inactive,inactive,,,inactive,inactive,,inactive,inactive,inactive
O=C(NCCN1CCOCC1)c1ccc(Cl)cc1,inactive,inactive,inactive,inactive,inactive,inactive,inactive,inactive,inactive,inactive,inactive,inactive,inactive,,,,,inactive,inactive
C(=C/c1ccccc1)/c1ccccc1,inactive,inactive,inactive,inactive,inactive,inactive,inactive,inactive,inactive,inactive,inactive,inactive,inactive,,inactive,inactive,inactive,inactive,inactive
Nc1nc2c(ncn2COCCO)c(=O)[nH]1,inactive,inactive,inactive,inactive,inactive,inactive,inactive,inactive,inactive,inactive,inactive,,inactive,,,,,inactive,inactive
C=CCN1CCc2nc(N)sc2CC1,inactive,inactive,inactive,inactive,inactive,inactive,inactive,inactive,,inactive,0.119 µM (active),inactive,inactive,4.1 µM (active),6.01 µM (active),inactive,inactive,inactive,inactive
CSSc1ccoc1C,inactive,inactive,inactive,inactive,inactive,inactive,inactive,inactive,,inactive,,inactive,inactive,inactive,inactive,inactive,inactive,inactive,inactive
Nc1nc(-c2ccc([N+](=O)[O-])cc2)cs1,inactive,inactive,inactive,inactive,inactive,inactive,inactive,inactive,inactive,inactive,inactive,inactive,inactive,,inactive,inactive,inactive,inactive,inactive
CC(C)OCC1CO1 (stereo not drawn),inactive,30.5 µM (active),inactive,inactive,inactive,inactive,inactive,inactive,,,,inactive,inactive,inactive,inactive,inactive,inactive,inactive,inactive
O=c1[nH]sc2cc(Cl)ccc12,18.8 µM (active),13.3 µM (active),inactive,inactive,inactive,inactive,inactive,inactive,inactive,,inactive,inactive,,inactive,,inactive,inactive,,
OCCNCc1ccccc1,inactive,68.6 µM (active),inactive,inactive,inactive,inactive,inactive,inactive,inactive,inactive,inactive,inactive,,,inactive,inactive,inactive,inactive,inactive
O=C(O)CCCC[P+](c1ccccc1)(c1ccccc1)c1ccccc1,inactive,inactive,inactive,inactive,inactive,inactive,inactive,inactive,inactive,,inactive,,inactive,,inactive,inactive,inactive,inactive,inactive
CCCCCCCCCCn1cc[n+](CCCCCCCCCC)c1C,21.7 µM (active),inactive,inactive,inactive,inactive,inactive,inactive,32.4 µM (active),36.4 µM (active),27.3 µM (active),inactive,,,,55 µM (active),2.98 µM (active),inactive,,

# From PubChem BioAssay (Tox21)
